# In paper PMC8384837, “Expanding the binding specificity for RNA recognition by a PUF domain”:
# Positions count from the first letter of the chain named.
# Assays:
# Assay in all cases: yeast three-hybrid, YBZ-1, SC-Leu-His + 0.5 mM 3-AT, 4 days
# Settings in all cases: tags: N-Gal4 AD-HA kept; label: inside an RPR1-promoter hybrid RNA with tandem MS2 sites; ssRNA
# PUM1 PUF domain R1-NSR = PUM1 PUF domain R1-NSR (Homo sapiens, UniProt Q14671 828-1176, S863N;R864S;Q867R)
# Procedure, shortened: (§1)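 Repeat regions from input (SC-Leu) and selection (SC-Leu-His + 0.5 mM 3-AT) plates were PCR-amplified and Illumina-sequenced after four days of growth. The cells were strain YBZ-1 with a LexA–MS2 coat fusion and a HIS3 reporter, co-expressing Pumilio-1 PUF domain libraries and matching RNA elements from a centromeric plasmid. The interaction score is the log change in variant frequency from input to selection, taken in log2 with a pseudocount of 1 for absent variants.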
# PUM1 PUF domain R1-GMK = PUM1 PUF domain R1-GMK (Homo sapiens, UniProt Q14671 828-1176, S863G;R864M;Q867K)
# Procedure, shortened: as §1
# PUM1 PUF domain R4-VNC = PUM1 PUF domain R4-VNC (Homo sapiens, UniProt Q14671 828-1176, N971V;H972N;Q975C)
# Procedure, shortened: as §1
# PUM1 PUF domain R5-SKN = PUM1 PUF domain R5-SKN (Homo sapiens, UniProt Q14671 828-1176, C1007S;R1008K;Q1011N)
# Procedure, shortened: as §1
# PUM1 PUF domain R5-PRH = PUM1 PUF domain R5-PRH (Homo sapiens, UniProt Q14671 828-1176, C1007P;Q1011H)
# Procedure, shortened: as §1
# PUM1 PUF domain R5-CKR = PUM1 PUF domain R5-CKR (Homo sapiens, UniProt Q14671 828-1176, R1008K;Q1011R)
# Procedure, shortened: as §1
# PUM1 PUF domain R5-GTR = PUM1 PUF domain R5-GTR (Homo sapiens, UniProt Q14671 828-1176, C1007G;R1008T;Q1011R)
# Procedure, shortened: as §1
# PUM1 PUF domain R5-KAT = PUM1 PUF domain R5-KAT (Homo sapiens, UniProt Q14671 828-1176, C1007K;R1008A;Q1011T)
# Procedure, shortened: as §1
# PUM1 PUF domain R5-RMV = PUM1 PUF domain R5-RMV (Homo sapiens, UniProt Q14671 828-1176, C1007R;R1008M;Q1011V)
# Procedure, shortened: as §1
# PUM1 PUF domain R6-VFH = molecular target: T1, PUM1 PUF domain R6-VFH (Homo sapiens, UniProt Q14671 828-1176, N1043V;Y1044F;Q1047H)
# T1 sequence: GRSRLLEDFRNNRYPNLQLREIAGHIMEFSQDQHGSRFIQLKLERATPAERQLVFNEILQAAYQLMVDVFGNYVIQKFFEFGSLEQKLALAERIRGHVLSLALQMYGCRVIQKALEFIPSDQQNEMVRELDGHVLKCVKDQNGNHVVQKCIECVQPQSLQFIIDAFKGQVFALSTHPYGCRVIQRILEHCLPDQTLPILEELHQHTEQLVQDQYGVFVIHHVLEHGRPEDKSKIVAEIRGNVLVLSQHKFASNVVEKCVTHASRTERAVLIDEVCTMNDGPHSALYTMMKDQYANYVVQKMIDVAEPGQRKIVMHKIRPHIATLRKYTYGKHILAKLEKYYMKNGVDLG
# Procedure, shortened: as §1
# PUM1 PUF domain R6-LWE = molecular target: T2, PUM1 PUF domain R6-LWE (Homo sapiens, UniProt Q14671 828-1176, N1043L;Y1044W;Q1047E)
# T2 sequence: T1 sequence with V216L, F217W, H220E
# Procedure, shortened: as §1
# PUM1 PUF domain R6-RWA = molecular target: T3, PUM1 PUF domain R6-RWA (Homo sapiens, UniProt Q14671 828-1176, N1043R;Y1044W;Q1047A)
# T3 sequence: T1 sequence with V216R, F217W, H220A
# Procedure, shortened: as §1
# PUM1 PUF domain R7-ERG = PUM1 PUF domain R7-ERG (Homo sapiens, UniProt Q14671 828-1176, S1079E;N1080R;E1083G)
# Procedure, shortened: as §1
# PUM1 PUF domain R3-RSV = PUM1 PUF domain R3-RSV (Homo sapiens, UniProt Q14671 828-1176, C935R;R936S;Q939V)
# Procedure, shortened: as §1
# PUM1 PUF domain R3-MPR = PUM1 PUF domain R3-MPR (Homo sapiens, UniProt Q14671 828-1176, C935M;R936P;Q939R)
# Procedure, shortened: as §1
# PUM1 PUF domain R2-LFL = PUM1 PUF domain R2-LFL (Homo sapiens, UniProt Q14671 828-1176, N899L;Y900F;Q903L)
# Procedure, shortened: as §1
# PUM1 PUF domain R6-FWT = molecular target: T4, PUM1 PUF domain R6-FWT (Homo sapiens, UniProt Q14671 828-1176, N1043F;Y1044W;Q1047T)
# T4 sequence: T1 sequence with V216F, F217W, H220T
# Procedure, shortened: as §1
# PUM1 PUF domain R8-RYV = PUM1 PUF domain R8-RYV (Homo sapiens, UniProt Q14671 828-1176, N1122R;Q1126V)
# Procedure, shortened: as §1
# PUM1 PUF domain R4-EHI = PUM1 PUF domain R4-EHI (Homo sapiens, UniProt Q14671 828-1176, N971E;Q975I)
# Procedure, shortened: as §1
# PUM1 PUF domain R8-PYY = PUM1 PUF domain R8-PYY (Homo sapiens, UniProt Q14671 828-1176, N1122P;Q1126Y)
# Procedure, shortened: as §1
sequence,measurement,setting,value
GGCUAGAACUAGUGGAUCCCCCGGCGCCCGGCGGCUCGAGCCCGGGUAAGUGUAAAUUGUCUGCAUGCCGCCGGGCGCCAUGCCUGCAGGUCGACUCUAGAAAACAUG,binding signal,PUM1 PUF domain R1-NSR,0.4 log2 enrichment (interaction score)
same,binding signal,PUM1 PUF domain R1-GMK,3.16 log2 enrichment (interaction score)
GGCUAGAACUAGUGGAUCCCCCGGCGCCCGGCGGCUCGAGCCCGGGUAAGUGUACAUAGUCUGCAUGCCGCCGGGCGCCAUGCCUGCAGGUCGACUCUAGAAAACAUG,binding signal,PUM1 PUF domain R4-VNC,3.19 log2 enrichment (interaction score)
GGCUAGAACUAGUGGAUCCCCCGGCGCCCGGCGGCUCGAGCCCGGGUAAGUGUUAAUAGUCUGCAUGCCGCCGGGCGCCAUGCCUGCAGGUCGACUCUAGAAAACAUG,binding signal,PUM1 PUF domain R5-SKN,2.59 log2 enrichment (interaction score)
same,binding signal,PUM1 PUF domain R5-PRH,3.48 log2 enrichment (interaction score)
same,binding signal,PUM1 PUF domain R5-CKR,1.55 log2 enrichment (interaction score)
GGCUAGAACUAGUGGAUCCCCCGGCGCCCGGCGGCUCGAGCCCGGGUAAGUGUCAAUAGUCUGCAUGCCGCCGGGCGCCAUGCCUGCAGGUCGACUCUAGAAAACAUG,binding signal,PUM1 PUF domain R5-GTR,4.92 log2 enrichment (interaction score)
same,binding signal,PUM1 PUF domain R5-SKN,1.73 log2 enrichment (interaction score)
same,binding signal,PUM1 PUF domain R5-KAT,3.96 log2 enrichment (interaction score)
same,binding signal,PUM1 PUF domain R5-RMV,3.48 log2 enrichment (interaction score)
same,binding signal,PUM1 PUF domain R5-CKR,5.95 log2 enrichment (interaction score)
GGCUAGAACUAGUGGAUCCCCCGGCGCCCGGCGGCUCGAGCCCGGGUAAGUGAAAAUAGUCUGCAUGCCGCCGGGCGCCAUGCCUGCAGGUCGACUCUAGAAAACAUG,binding signal,PUM1 PUF domain R6-VFH,3.39 log2 enrichment (interaction score)
same,binding signal,PUM1 PUF domain R6-LWE,3.79 log2 enrichment (interaction score)
same,binding signal,PUM1 PUF domain R6-RWA,4.28 log2 enrichment (interaction score)
GGCUAGAACUAGUGGAUCCCCCGGCGCCCGGCGGCUCGAGCCCGGGUAAGUUUAAAUAGUCUGCAUGCCGCCGGGCGCCAUGCCUGCAGGUCGACUCUAGAAAACAUG,binding signal,PUM1 PUF domain R7-ERG,4.23 log2 enrichment (interaction score)
GGCUAGAACUAGUGGAUCCCCCGGCGCCCGGCGGCUCGAGCCCGGGUAAGUCUAAAUAGUCUGCAUGCCGCCGGGCGCCAUGCCUGCAGGUCGACUCUAGAAAACAUG,binding signal,PUM1 PUF domain R7-ERG,2.98 log2 enrichment (interaction score)
GGCUAGAACUAGUGGAUCCCCCGGCGCCCGGCGGCUCGAGCCCGGGUAAGUGUAAAUCGUCUGCAUGCCGCCGGGCGCCAUGCCUGCAGGUCGACUCUAGAAAACAUG,binding signal,PUM1 PUF domain R1-NSR,2.5 log2 enrichment (interaction score)
GGCUAGAACUAGUGGAUCCCCCGGCGCCCGGCGGCUCGAGCCCGGGUAAGUGUGAAUAGUCUGCAUGCCGCCGGGCGCCAUGCCUGCAGGUCGACUCUAGAAAACAUG,binding signal,PUM1 PUF domain R5-PRH,2.93 log2 enrichment (interaction score)
GGCUAGAACUAGUGGAUCCCCCGGCGCCCGGCGGCUCGAGCCCGGGUAAGUGUAAUUAGUCUGCAUGCCGCCGGGCGCCAUGCCUGCAGGUCGACUCUAGAAAACAUG,binding signal,PUM1 PUF domain R3-RSV,3.06 log2 enrichment (interaction score)
same,binding signal,PUM1 PUF domain R3-MPR,2.67 log2 enrichment (interaction score)
GGCUAGAACUAGUGGAUCCCCCGGCGCCCGGCGGCUCGAGCCCGGGUAAGUGUAAAAAGUCUGCAUGCCGCCGGGCGCCAUGCCUGCAGGUCGACUCUAGAAAACAUG,binding signal,PUM1 PUF domain R2-LFL,5.51 log2 enrichment (interaction score)
GGCUAGAACUAGUGGAUCCCCCGGCGCCCGGCGGCUCGAGCCCGGGUAAGUGUAAAUAGUCUGCAUGCCGCCGGGCGCCAUGCCUGCAGGUCGACUCUAGAAAACAUG,binding signal,PUM1 PUF domain R6-FWT,4.41 log2 enrichment (interaction score)
same,binding signal,PUM1 PUF domain R8-RYV,4.92 log2 enrichment (interaction score)
same,binding signal,PUM1 PUF domain R4-EHI,3.46 log2 enrichment (interaction score)
same,binding signal,PUM1 PUF domain R8-PYY,2.84 log2 enrichment (interaction score)
same,binding signal,PUM1 PUF domain R3-MPR,0.58 log2 enrichment (interaction score)
same,binding signal,PUM1 PUF domain R5-PRH,3.22 log2 enrichment (interaction score)
same,binding signal,PUM1 PUF domain R6-RWA,5.03 log2 enrichment (interaction score)
GGCUAGAACUAGUGGAUCCCCCGGCGCCCGGCGGCUCGAGCCCGGGUAAGCGUAAAUAGUCUGCAUGCCGCCGGGCGCCAUGCCUGCAGGUCGACUCUAGAAAACAUG,binding signal,PUM1 PUF domain R8-RYV,6.01 log2 enrichment (interaction score)
same,binding signal,PUM1 PUF domain R8-PYY,3.73 log2 enrichment (interaction score)
